Entries with a potency or affinity are not part of this list. Activity calls are given as the source filed them. The rule behind the calls is not given here.

A short description of the assay: host cell cytotoxicity of antiviral hits, dose response, cytotoxicity control for West Nile virus antiviral project, secondary assay (AID 1650). As to conditions: Mammalian host cell viability, cytotoxicity counter-screen; series mostly up to 10 µM.
For `Cc1ccc(C)c(CN2C(=O)c3ccccc3S(=O)c3ccc(C(=O)NCCCN4CCCC4)cc32)c1` (stereo not given), the result was inactive. `Cc1ccc(S(=O)(=O)N(C)C)cc1NC(=O)c1cncc(Br)c1`: the molecule was called inactive.

As to `CCCN1CCN(CCCNC(=O)c2ccc3nc(N4CCC(C)CC4)sc3c2)CC1`, the molecule was called inactive.

`CC/C(=C(\c1ccc(O)cc1)c1ccc(OCCN(C)C)cc1)c1ccccc1`: the molecule was called inactive.

In the case of `CC1CN(C(=O)CCC(=O)NCCCN2CCC(Cc3ccccc3)CC2)c2cc(Cl)ccc2O1` (stereo not given), the call was inactive. Consider `O=C1OC(N2CCN(Cc3ccccc3)CC2)c2ccccc21` (stereo not given), for which the result was inactive. The value for `COc1ccc(CNCCC(c2ccc(OC(C)C)cc2)c2ccccc2OC)cc1OC` (stereo not given) was “inactive”; that for `Cc1ccc(CN(Cc2cc3cccc(C)c3[nH]c2=O)C(=S)NCCCN(C)C)cc1` was “inactive”.

Take `COc1cc([C@H]2c3[nH]c4ccccc4c3C[C@H]3C(=O)N4[C@@H](c5cc(OC)c(OC)c(OC)c5)c5[nH]c6ccccc6c5C[C@H]4C(=O)N23)cc(OC)c1OC`: the molecule was classed as inactive. `CC(=O)Oc1ccc(-c2ccc(C(=O)OCC(=O)N(C)CC(=O)Nc3ccccc3Cl)cc2)cc1`: the outcome was inactive. On to `CCCCCCn1c(SCC(=O)Nc2cc(C)on2)nc2ccccc2c1=O`, for which the outcome was inactive. The value for `CCOC(=O)c1c2c(n(C)c1COC)C(=O)C(=O)c1ccc(Br)cc1-2` was “inactive”; that for `Cc1onc(-c2cccc(Cl)c2Cl)c1C(=O)O/N=C(\N)c1ccc([N+](=O)[O-])o1` was “inactive”; that for `CCN1CCN(c2cc(C)c3cc(NC(=S)N4CCCC(C)C4)ccc3n2)CC1` (stereo not given) was “inactive”. As for `OC(COc1ccc(CNCCc2ccc(C(F)(F)F)cc2)cc1)CN1CCCCC1` (stereo not given), the entry is “inactive”. For the molecule `Cc1cccc(C)c1Nc1nc2ccccc2o1`, the call was inactive. As for `COc1cccc(/C=N/NC(=O)c2cc(-c3cccn3C)n[nH]2)c1O`, the entry is “inactive”; as for `COc1cc(CNC(C)(C)CO)ccc1OCC(=O)Nc1ccc(Br)cc1`, “inactive”. As for `CCN(CC)CCNC(=O)c1ccc(NC(=O)C2CCN(c3ncnc4sc(C)c(C)c34)CC2)cc1`, the entry is “inactive”; as for `COc1cc2c(O)c3c(c(-c4ccc5c(c4)OCO5)c2cc1OC)C(=O)OC3`, “inactive”; as for `Cc1c(/C=N/NC(=O)C(C)(C)Oc2ccc(Cl)cc2)cnn1C`, “inactive”. The value for `COc1ccc(/C=C2\SC(=S)N(CCC(=O)NCCc3ccc(O)cc3)C2=O)cc1` was “inactive”. For the molecule `Cn1c(=O)n(CCCOc2ccc(Br)cc2)c2ccccc21`, the call was inactive.

Consider `COc1ccc(NC(=O)CSc2nc3ccccc3c(=O)n2CCCN2CCC(C)CC2)c(OC)c1`, for which the call was inactive. The value for `CN(C)CCNC(=O)c1cc2sc3ccccc3c2s1` was “inactive”; that for `COc1ccc(N2C(=O)C(C)(C)C2c2c(O)ccc3ccccc23)cc1` (stereo not given) was “inactive”. For `CCOC(=O)c1nn(-c2ccccc2)c2nc(-c3ccc(OC)cc3)c(C#N)c(=O)n12`, the molecule was called inactive.

Take `Cc1ccc(Sc2nnc(Cc3ccccc3)c3ccccc23)cc1`: the outcome was inactive. As for `Cc1cccc(-c2ccc(NC(=O)C3CCN(CC4CC4)CC3)cc2)c1`, the entry is “inactive”; as for `CC1CCCN(Cc2c(O)ccc3c(=O)c(-c4nc5ccccc5s4)c(N)oc23)C1` (stereo not given), “inactive”. As for `COc1cc(C2c3c(oc4cc(C)c(C)cc4c3=O)C(=O)N2c2cc(C)ccn2)ccc1O` (stereo not given), the outcome was inactive. As for `O=C(NCCCn1ccnc1)c1cc2nc(-c3ccc(Br)cc3)cc(C(F)(F)F)n2n1`, the entry is “inactive”; as for `COc1ccc(C2c3ccc4ccccc4c3Oc3ncn(CCO)c(=N)c32)cc1` (stereo not given), “inactive”. Regarding `O=C(CCN1C(=O)/C(=C\c2ccccc2Cl)SC1=S)N1CCN(c2ccccc2)CC1`, the molecule was called inactive.

Consider `CN(C)CCCN(C(=O)c1ccc2c(c1)OCCO2)c1nc2ccc(Cl)cc2s1`, for which the result was inactive. In the case of `COc1ccccc1NC(=O)N1CCn2c(nc3ccccc32)C1`, the molecule was called inactive. On to `CCc1ccc2nc(N(CCCN(C)C)C(=O)c3ccc4c(c3)OCCO4)sc2c1`, for which the molecule was classed as inactive. Turning to `N#Cc1c(N)nc2c3c(sc(=N)c2c1N)NC(=O)CC3c1ccccc1Cl` (stereo not given), the call was inactive. The value for `CN1CCN(CC(=O)Nc2c(C(=O)c3ccccc3)oc3ccccc23)CC1` was “inactive”; that for `COc1ccc(-c2ccc(C#N)c(SCC(=O)Nc3sc4c(c3C#N)CCC4)n2)cc1OC` was “inactive”.
